Bioassay records as filed in PubChem BioAssay.
PERK inh – block of dimerizer-induced PERK translation repression, primary screen, PERK inhibitor project, CHO PERK-DD cells, SEAP luminescence, HTS. Eukaryotic translation initiation factor 2-alpha kinase 3 (Homo sapiens), Q9NZJ5. CHO PERK-DD fusion, SEAP luminescence translation reporter. inhibition, % at 5.6 µM. hit rate 0.17% among 220,000;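 active = inhibition above the mean inhibition of all tested compounds plus 3 SD, set separately per screening campaign, cut at about 2.9% in these data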;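 also: PERK kinase domain activated by AP20187 dimerizer at 100 nM; 0% = DMSO with dimerizer and 100% = rapamycin at 8.4 µM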
eIF4E-4G inh – eIF4E–eIF4G protein interaction inhibitors, primary screen, biochemical, uHTS, TR-FRET, eIF4GI fragment | Eukaryotic translation initiation factor 4E (Mus musculus) + Eukaryotic translation … | TR-FRET eIF4E-eIF4GI(517-606) binding, 2 h | inhibition, % at 21.7 µM | hit rate 0.37% among 220,000 | AID 782, 2007;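 active = inhibition above about 30%, limit read from the data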;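 also: 0% = full FRET control wells and 100% = background wells lacking eIF4GI fragment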
PABP FP inh – PABP poly(A) RNA binding inhibitors, primary screen, biochemical, fluorescence polarization, uHTS. Polyadenylate-binding protein 1 (Homo sapiens), P11940. calls only at 35 µM. hit rate 1% among 290,000;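 also: calls also rest on retests at 20 µM and on dose response follow-up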
PABP1 MLLE inh – inhibitors of PABP1 MLLE–PAM2 peptide binding, primary screen, biochemical, fluorescence polarization, FITC-PAM2, GST-MLLE; inhibition, % at 20 µM; hit rate 0.36% among 360,000; AID 588489, 2011; in the data active = inhibition above about 35%, passing the limit was not always enough;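 also: plate controls were DMSO wells with GST-MLLE for no effect and wells lacking GST-MLLE protein for full effect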
eIF4H inh – human eIF4H binding inhibitors, primary screen, translation initiation inhibitor project, biochemical, uHTS, fluorescence polarization | Eukaryotic translation initiation factor 4H (Homo sapiens), Q15056 | eIF4H fluorescence polarization binding assay | inhibition, % at 35 µM | hit rate 0.94% among 290,000;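 also: calls also rest on retests at 20 µM and on dose response follow-up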
* hit, by the source's call; i = inactive; ? = inconclusive; nt = not tested or not shown; + = active, no number. Compounds with a hit are over-represented: about 1.6% of the library has one in this group of screens. Unless noted, no rule for the calls is given here.

SMILES	PERK inh	eIF4E-4G inh	PABP FP inh	PABP1 MLLE inh	eIF4H inh
Cc1cc2cc(CNC(=O)c3ccco3)ccc2n1C	nt	-16	+	37	53*
O=C(O)c1ccccc1/C=N/NC(=O)c1cc(-c2ccco2)nc2ccccc12	1	45*	+	-25	82*
Cc1cccc(CSc2ccc(-c3ccco3)nn2)c1	1	2	+	17	52*
COc1ccccc1OCCNC(=O)Nc1cc(F)c(F)cc1Cl	1	4	i	9	-8
Cc1ccc(S(=O)(=O)Nc2cc3c(cc2C#N)OCO3)cc1C(N)=O	nt	nt	i	6	1
COc1cccc(-c2nc(=S)c3c(n2CCCO)CCCC3)c1	0	11	i	41*	12
O=C1c2c(O)cccc2Cc2cccc(O)c21	nt	nt	nt	46*	nt
CC(C(=O)NCCSCc1cccc(Cl)c1)N(c1ccccc1)S(C)(=O)=O (centres undefined)	nt	nt	i	-2	-11
COc1ccc(-n2nc(C(=O)NCc3ccco3)c3c4ccccc4n(C)c3c2=O)cc1	0	-3	+	8	2.8*
COc1ccc(/C=C/C(O)=C2/C(=O)N(C)C3(C)CC2c2ccccc2O3)cc1 (centres undefined)	0	4	i	8	-1
CC(C)c1ccc(NC(=O)CSc2n[nH]c(=O)n2-c2cccnc2)cc1	nt	nt	i	-47	-3
CC(=O)N1CCN(C(=O)c2cc(S(=O)(=O)N3CCN(c4ccccc4)CC3)ccc2Cl)CC1	nt	nt	nt	-7	nt
Cc1noc(C)c1NC(=O)N(C)C[C@@H]1Oc2ccc(NC(=O)C3CCCCC3)cc2C(=O)N([C@@H](C)CO)C[C@H]1C	nt	nt	nt	-11	nt
O=C(NCC(O)CN1CCOCC1)c1ccc([N+](=O)[O-])cc1 (centres undefined)	0	2	i	0	1
COc1ccc(NC(=O)Nc2ccc(OCc3ccccc3)cc2)cn1	nt	nt	?	66*	?
O=C(Nc1cccc(S(=O)(=O)NC2=NCCC2)c1)c1cc(-c2ccco2)nc2ccccc12	3.2*	48*	+	-28	90*
O=C1NN(c2cccc(Br)c2)C(=O)/C1=C/c1ccc(-c2cc([N+](=O)[O-])ccc2O)o1	2	34*	i	-10	96*
CC1=NN(c2ccccc2)C(=O)C1C(=S)SC1CC(=O)NC1=O (centres undefined)	nt	nt	nt	49*	nt
C=CCN1C(=O)/C(=C2/C(=O)N(CC(=O)O)c3ccccc32)S/C1=N/c1nccs1	1	16	+	nt	105*
Nc1nc(O)c(N=Nc2ccc(S(N)(=O)=O)cc2)c(=O)[nH]1	nt	nt	i	nt	-4
CCOc1cc2c(C#N)c(N(CC)CC)nc(N)c2c(N)n1	nt	nt	nt	-55	nt
NS(=O)(=O)c1ccc(CCNC(=O)CCS(=O)(=O)c2ccc(Br)cc2)cc1	nt	nt	i	3	90*
Cc1ccc(-n2nc(-c3ccco3)cc2C(=O)O)c(C)c1	1	40*	i	22	78
CCOC(=O)C1=C(C)Nc2sc(C(=O)c3ccc(C)cc3)c(N)c2C1c1ccc(C(=O)OC)cc1 (centres undefined)	-1	3	+	10	87
COc1cc(CCC(=O)NNC(=O)c2ccc(C)cc2)cc(OC)c1OC	1	-4	i	0	-10
SMILES	PERK inh	eIF4E-4G inh	PABP FP inh	PABP1 MLLE inh	eIF4H inh
O=C(Nc1ccc(S(=O)(=O)Nc2ncccn2)cc1)c1ccccc1NS(=O)(=O)c1ccc(Cl)cc1	1	-7	i	17	1
O=c1[nH]c2cc3ccccc3cc2nc1C(F)(F)F	0	-2	i	41*	38
O=C(/C=C/c1ccc(O)c(O)c1)c1ccc(S(=O)(=O)N2CCCCCC2)cc1	0	10	i	-7	90*
O=C(C1CC(=O)N(c2ccc3c(c2)OCCO3)C1)N1CCN(Cc2ccccc2)CC1 (centres undefined)	nt	nt	nt	-10	nt
CCNC(=O)c1ccc(CSc2ccc(Cl)cc2)cc1	1	36*	i	5	-4
CCC1(CC)NC(=O)N(CC(=O)OC(C)C(=O)Nc2ccc(S(N)(=O)=O)cc2)C1=O (centres undefined)	nt	nt	nt	-1	nt
CCOC(=O)c1c(C(C)(C)C)oc2ccc(O)cc12	1	3	i	-4	-6
